# Laboratory results from ChEMBL document CHEMBL3988442, “University of Dundee, Small-Polar-MMV Screening Library” (2021).
# Experiments:
# [1] = molecular target: T1, Aspartate--tRNA(Asp/Asn) ligase (Mycobacterium tuberculosis (strain ATCC 25618 / H37Rv)) (UniProt P9WFW3); experiment: Assay for Asp RNA synthetase-1 from Mycobacterium tuberculosis; format: functional; parameters: scale not given: direction of the effect not stated beside the values; conditions: 30 µM; also: in the data most compounds retested in dose-response had high values
# T1 sequence (whole entry): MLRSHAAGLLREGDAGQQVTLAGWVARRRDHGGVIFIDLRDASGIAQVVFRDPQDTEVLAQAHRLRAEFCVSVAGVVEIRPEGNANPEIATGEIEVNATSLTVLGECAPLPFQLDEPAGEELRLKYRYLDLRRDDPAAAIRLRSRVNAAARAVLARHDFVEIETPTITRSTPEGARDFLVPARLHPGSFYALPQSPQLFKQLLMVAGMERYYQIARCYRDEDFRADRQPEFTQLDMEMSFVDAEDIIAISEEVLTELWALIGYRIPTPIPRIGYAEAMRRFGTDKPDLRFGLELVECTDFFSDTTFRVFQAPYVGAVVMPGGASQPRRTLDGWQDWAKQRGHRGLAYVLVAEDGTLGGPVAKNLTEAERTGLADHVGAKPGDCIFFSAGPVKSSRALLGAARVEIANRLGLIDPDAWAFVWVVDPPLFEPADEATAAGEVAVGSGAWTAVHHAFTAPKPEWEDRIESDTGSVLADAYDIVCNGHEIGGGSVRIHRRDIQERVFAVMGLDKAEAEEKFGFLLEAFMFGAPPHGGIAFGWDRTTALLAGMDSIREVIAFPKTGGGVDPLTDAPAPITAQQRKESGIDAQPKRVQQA
# [2] = molecular target: Shiga toxin 2 (Escherichia coli O157:H7) (UniProt P09385+P09386); experiment: E. coli 0.157:H7 Shiga Toxin SOP - stx2 screening assay; format: functional; parameters: scale not given: direction of the effect not stated beside the values; conditions: 30 µM
SMILES,Percent Effect [1],Percent Effect [2]
COCCN1CCCC(O)(CN2CCN(c3ncccc3C)CC2)C1=O (stereo unspecified),5.57%,-7.55%
NC(=O)c1cnn2c1NCC(CNCCCOc1ccccc1F)C2 (stereo unspecified),-0.278%,17.4%
O=C(NCc1cc(O)ncn1)C1CCOc2ccccc2C1 (stereo unspecified),-6.23%,16%
Cc1ccc(-c2nc(CNC3CCc4ncnn4C3)co2)c(C)c1 (stereo unspecified),-9.8%,-22%
CCOCCC(=O)N1CCCN(Cc2csc(CC)n2)CC1,-0.742%,-4.81%
CS(=O)(=O)c1ccc(CNC(=O)N2CCC(c3ccccc3)CC2)cc1,-2.06%,7.64%
COCCCNC(=O)N1CCCC(c2nncn2C)C1 (stereo unspecified),1.97%,21.1%
CCOc1ncccc1C(=O)N1CCCC1c1c(C)nn(C)c1OC (stereo unspecified),-0.602%,-8.49%
CNC(=O)CC1CC2(CCN(Cc3nccs3)CC2)c2ccccc21 (stereo unspecified),-1.76%,-4.71%
Cc1cccc(OCCC(=O)NCC(C)(C)C(N)=O)c1,0.144%,31.1%
CC(=O)Nc1nc(CN2CCCC2c2cnn(C)c2)cs1 (stereo unspecified),-1.4%,-28.6%
NC(=O)NCC(=O)N1C[C@H]2CC[C@@H]1CN(Cc1ccccc1)C2,15.6%,-8.55%
Cc1cnn(CC2CCCN2C(=O)c2cc3c(F)cccc3[nH]2)c1 (stereo unspecified),4.86%,-37.3%
O=C1NCC2(CCCN(CCc3ccccc3)C2)Oc2ccccc21 (stereo unspecified),-2.1%,-68.8%
Cc1nc(C)n(CC2CN(CC(=O)Nc3nccs3)CCO2)n1 (stereo unspecified),-3.2%,0.609%
O=C(c1ccc(NC2CC2)nc1)N1CCCC(n2cccn2)C1 (stereo unspecified),-1.7%,14.7%
O=C(c1ccncc1)N1CCCC2(COCCN(c3ccccc3)C2)C1 (stereo unspecified),2.82%,-1.46%
Cn1nc(CNC(=O)NCc2ccc(Cl)cc2)c2c1CCOC2,1.91%,-9.65%
